Legend:
[1] = biological target: T1, Ephrin type-B receptor 2 (Homo sapiens) (UniProt P29323); conditions: at 1 µM
T1 sequence (whole entry): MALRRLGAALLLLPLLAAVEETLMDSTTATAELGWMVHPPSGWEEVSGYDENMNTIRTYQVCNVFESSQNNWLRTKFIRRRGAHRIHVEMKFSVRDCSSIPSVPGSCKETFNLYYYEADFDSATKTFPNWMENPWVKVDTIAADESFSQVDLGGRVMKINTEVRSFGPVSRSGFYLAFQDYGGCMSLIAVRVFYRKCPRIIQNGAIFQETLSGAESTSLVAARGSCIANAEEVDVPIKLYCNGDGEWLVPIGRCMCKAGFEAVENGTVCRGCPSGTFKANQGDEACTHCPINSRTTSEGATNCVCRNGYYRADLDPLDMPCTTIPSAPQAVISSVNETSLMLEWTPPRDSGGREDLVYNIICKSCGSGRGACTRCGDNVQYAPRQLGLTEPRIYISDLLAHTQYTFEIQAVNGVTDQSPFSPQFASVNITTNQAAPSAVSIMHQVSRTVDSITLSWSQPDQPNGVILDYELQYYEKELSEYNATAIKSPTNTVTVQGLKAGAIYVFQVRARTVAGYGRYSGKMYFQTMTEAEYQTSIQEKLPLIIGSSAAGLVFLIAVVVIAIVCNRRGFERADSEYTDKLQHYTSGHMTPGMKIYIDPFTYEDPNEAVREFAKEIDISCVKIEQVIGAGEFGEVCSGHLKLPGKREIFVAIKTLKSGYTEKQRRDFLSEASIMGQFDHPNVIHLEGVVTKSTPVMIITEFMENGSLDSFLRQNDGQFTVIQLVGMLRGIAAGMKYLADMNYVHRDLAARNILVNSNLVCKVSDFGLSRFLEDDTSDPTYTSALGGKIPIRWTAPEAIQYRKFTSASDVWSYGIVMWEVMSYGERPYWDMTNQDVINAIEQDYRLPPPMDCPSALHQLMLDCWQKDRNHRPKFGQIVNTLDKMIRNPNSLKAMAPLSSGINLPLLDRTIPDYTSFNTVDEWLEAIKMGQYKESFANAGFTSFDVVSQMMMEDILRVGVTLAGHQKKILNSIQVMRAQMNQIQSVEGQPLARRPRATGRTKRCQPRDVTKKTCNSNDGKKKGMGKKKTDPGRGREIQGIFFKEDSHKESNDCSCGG

[2] = biological target: T2, Ephrin type-B receptor 3 (Homo sapiens) (UniProt P54753); conditions: at 0.1 µM
T2 sequence (whole entry): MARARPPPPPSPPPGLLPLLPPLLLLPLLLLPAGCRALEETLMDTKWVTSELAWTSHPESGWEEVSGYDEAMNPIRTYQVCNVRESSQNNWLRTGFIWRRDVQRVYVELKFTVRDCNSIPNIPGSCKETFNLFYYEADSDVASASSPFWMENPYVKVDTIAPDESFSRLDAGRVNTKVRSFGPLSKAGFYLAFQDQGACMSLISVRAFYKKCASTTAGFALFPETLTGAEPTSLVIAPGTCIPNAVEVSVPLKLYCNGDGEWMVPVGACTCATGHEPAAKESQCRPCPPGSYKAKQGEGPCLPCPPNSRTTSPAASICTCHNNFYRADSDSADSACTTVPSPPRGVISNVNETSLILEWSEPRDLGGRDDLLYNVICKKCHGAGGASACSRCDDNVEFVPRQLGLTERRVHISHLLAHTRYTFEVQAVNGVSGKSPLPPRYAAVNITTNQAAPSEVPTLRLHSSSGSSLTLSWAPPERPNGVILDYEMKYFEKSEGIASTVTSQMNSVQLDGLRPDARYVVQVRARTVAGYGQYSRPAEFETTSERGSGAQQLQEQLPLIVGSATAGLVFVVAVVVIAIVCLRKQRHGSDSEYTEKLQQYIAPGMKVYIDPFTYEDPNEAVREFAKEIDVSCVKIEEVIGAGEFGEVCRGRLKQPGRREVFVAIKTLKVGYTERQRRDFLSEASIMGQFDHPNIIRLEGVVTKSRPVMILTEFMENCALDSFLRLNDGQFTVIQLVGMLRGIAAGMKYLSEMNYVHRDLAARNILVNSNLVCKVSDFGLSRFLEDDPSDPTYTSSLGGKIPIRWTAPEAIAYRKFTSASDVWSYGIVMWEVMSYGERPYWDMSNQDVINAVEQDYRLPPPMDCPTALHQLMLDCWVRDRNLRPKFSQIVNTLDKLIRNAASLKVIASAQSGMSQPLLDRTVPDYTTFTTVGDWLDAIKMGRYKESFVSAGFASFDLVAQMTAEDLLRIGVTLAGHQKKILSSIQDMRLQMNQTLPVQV

[3] = biological target: T2, Ephrin type-B receptor 3 (Homo sapiens); conditions: at 1 µM
[4] = biological target: T3, Ephrin type-B receptor 4 (Homo sapiens) (UniProt P54760); conditions: at 0.1 µM
T3 sequence (whole entry): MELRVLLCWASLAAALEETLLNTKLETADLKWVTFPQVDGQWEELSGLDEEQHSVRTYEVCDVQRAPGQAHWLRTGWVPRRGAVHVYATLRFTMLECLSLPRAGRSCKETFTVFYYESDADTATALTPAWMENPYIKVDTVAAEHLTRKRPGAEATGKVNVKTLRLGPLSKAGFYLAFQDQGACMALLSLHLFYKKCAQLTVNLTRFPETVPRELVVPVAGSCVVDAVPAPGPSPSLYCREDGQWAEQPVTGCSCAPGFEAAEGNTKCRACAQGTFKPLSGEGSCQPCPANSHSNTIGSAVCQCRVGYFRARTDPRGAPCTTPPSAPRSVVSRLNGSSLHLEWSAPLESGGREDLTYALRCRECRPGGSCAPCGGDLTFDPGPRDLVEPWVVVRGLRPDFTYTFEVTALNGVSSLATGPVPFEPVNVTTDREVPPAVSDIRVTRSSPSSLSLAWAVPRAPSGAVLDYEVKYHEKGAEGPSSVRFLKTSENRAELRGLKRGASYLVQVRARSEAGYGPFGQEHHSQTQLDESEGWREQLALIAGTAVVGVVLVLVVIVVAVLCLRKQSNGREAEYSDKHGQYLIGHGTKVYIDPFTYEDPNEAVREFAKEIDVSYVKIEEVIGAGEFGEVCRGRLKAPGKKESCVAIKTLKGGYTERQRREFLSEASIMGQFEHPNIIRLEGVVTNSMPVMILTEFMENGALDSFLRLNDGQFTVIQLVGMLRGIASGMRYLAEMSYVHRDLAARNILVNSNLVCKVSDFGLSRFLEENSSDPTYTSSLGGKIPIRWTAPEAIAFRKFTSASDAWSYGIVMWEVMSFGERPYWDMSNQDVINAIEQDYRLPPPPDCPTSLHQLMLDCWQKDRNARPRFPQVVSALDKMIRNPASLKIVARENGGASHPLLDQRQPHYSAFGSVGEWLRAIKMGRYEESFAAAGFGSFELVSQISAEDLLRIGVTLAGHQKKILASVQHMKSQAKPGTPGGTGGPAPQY

[5] = biological target: T3, Ephrin type-B receptor 4 (Homo sapiens); conditions: at 1 µM
[6] = biological target: Receptor tyrosine-protein kinase erbB-2 (Homo sapiens) (UniProt P04626); conditions: at 0.1 µM
[7] = biological target: Receptor tyrosine-protein kinase erbB-2 (Homo sapiens) (UniProt P04626); conditions: at 1 µM
[8] = biological target: Receptor tyrosine-protein kinase erbB-4 (Homo sapiens) (UniProt Q15303); conditions: at 0.1 µM
Sequence of Receptor tyrosine-protein kinase erbB-4 (Homo sapiens) (Q15303 whole entry): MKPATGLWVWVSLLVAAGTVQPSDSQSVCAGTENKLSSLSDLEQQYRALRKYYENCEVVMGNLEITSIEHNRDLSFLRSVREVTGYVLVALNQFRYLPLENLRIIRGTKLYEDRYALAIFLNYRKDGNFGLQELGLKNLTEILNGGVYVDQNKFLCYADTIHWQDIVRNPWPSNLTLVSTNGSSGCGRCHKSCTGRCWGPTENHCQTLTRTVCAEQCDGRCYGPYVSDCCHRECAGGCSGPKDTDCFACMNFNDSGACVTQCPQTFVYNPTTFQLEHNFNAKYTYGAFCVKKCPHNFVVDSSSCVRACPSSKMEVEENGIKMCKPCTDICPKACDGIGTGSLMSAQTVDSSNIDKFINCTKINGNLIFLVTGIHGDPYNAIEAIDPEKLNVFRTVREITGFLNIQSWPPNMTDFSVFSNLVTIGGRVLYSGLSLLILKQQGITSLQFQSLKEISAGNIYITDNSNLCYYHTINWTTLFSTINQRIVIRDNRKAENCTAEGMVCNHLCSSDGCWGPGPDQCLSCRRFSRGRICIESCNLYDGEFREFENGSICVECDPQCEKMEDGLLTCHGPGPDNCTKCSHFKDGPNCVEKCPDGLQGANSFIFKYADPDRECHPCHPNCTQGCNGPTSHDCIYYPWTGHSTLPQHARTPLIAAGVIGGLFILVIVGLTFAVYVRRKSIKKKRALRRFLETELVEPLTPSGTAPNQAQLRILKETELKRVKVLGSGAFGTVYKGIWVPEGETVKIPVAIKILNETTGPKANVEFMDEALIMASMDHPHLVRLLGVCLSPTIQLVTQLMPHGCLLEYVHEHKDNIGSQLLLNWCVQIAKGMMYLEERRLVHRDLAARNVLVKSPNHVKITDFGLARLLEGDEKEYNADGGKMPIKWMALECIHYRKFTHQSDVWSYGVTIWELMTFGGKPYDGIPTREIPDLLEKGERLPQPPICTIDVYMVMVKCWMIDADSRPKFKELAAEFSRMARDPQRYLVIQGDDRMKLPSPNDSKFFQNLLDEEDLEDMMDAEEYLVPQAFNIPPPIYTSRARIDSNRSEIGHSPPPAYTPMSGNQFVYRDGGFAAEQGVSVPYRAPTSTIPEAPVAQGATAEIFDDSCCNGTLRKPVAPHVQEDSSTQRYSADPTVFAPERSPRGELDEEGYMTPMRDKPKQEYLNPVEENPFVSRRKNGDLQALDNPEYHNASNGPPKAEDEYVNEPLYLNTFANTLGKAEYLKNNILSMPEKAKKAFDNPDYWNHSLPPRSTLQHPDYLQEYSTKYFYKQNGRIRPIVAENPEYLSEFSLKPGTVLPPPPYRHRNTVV

[9] = biological target: Receptor tyrosine-protein kinase erbB-4 (Homo sapiens) (UniProt Q15303); conditions: at 1 µM
[10] = biological target: Tyrosine-protein kinase Fer (Homo sapiens) (UniProt P16591); conditions: at 0.1 µM
Sequence of Tyrosine-protein kinase Fer (Homo sapiens) (P16591 whole entry, looked up): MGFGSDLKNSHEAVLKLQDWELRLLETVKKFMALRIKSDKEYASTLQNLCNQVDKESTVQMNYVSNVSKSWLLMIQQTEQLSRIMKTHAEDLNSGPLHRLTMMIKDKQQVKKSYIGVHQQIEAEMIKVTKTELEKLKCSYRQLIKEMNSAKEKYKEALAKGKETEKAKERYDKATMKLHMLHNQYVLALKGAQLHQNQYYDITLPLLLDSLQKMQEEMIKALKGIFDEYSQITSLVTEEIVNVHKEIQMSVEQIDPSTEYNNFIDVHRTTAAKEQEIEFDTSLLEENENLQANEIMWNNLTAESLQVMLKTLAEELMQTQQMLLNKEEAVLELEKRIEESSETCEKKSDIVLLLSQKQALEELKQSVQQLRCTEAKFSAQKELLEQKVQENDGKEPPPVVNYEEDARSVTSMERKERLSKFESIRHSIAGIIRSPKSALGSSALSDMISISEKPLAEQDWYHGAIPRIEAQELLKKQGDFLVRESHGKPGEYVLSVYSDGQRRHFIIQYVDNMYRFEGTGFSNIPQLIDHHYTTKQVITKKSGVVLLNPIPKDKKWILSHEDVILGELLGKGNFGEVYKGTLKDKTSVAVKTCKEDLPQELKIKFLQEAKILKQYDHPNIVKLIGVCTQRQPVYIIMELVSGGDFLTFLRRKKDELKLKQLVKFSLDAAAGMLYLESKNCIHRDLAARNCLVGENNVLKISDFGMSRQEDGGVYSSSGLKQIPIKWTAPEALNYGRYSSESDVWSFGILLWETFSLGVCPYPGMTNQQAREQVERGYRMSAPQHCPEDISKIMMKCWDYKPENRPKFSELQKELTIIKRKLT

[11] = biological target: Tyrosine-protein kinase Fer (Homo sapiens) (UniProt P16591); conditions: at 1 µM
[12] = biological target: Tyrosine-protein kinase Fes/Fps (Homo sapiens) (UniProt P07332); conditions: at 0.1 µM
Sequence of Tyrosine-protein kinase Fes/Fps (Homo sapiens) (P07332 whole entry): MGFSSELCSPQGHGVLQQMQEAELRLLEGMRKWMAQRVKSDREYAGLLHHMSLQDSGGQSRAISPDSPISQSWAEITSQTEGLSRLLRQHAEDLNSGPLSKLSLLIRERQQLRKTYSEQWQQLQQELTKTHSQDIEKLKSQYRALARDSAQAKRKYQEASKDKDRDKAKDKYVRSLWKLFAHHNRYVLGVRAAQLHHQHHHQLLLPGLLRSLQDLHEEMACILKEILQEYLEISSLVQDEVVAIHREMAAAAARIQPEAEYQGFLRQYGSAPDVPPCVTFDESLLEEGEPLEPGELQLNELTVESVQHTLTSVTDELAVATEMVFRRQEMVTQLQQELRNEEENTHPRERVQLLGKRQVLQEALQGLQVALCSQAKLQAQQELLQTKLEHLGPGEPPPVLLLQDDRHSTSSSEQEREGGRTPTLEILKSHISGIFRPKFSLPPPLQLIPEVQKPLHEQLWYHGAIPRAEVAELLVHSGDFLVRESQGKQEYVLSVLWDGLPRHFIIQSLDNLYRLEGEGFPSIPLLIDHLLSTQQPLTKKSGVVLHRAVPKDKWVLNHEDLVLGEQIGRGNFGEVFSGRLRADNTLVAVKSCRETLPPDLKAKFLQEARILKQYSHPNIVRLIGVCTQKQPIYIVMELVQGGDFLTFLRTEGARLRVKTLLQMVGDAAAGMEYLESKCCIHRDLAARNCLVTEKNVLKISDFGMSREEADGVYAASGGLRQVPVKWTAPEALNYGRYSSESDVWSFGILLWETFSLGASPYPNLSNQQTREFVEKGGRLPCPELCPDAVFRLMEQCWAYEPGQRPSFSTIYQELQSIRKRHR

[13] = biological target: Tyrosine-protein kinase Fes/Fps (Homo sapiens) (UniProt P07332); conditions: at 1 µM
[14] = biological target: Fibroblast growth factor receptor 1 (Homo sapiens) (UniProt P11362); conditions: at 0.1 µM
[15] = biological target: Fibroblast growth factor receptor 1 (Homo sapiens) (UniProt P11362); conditions: at 1 µM
[16] = biological target: Fibroblast growth factor receptor 2 (Homo sapiens) (UniProt P21802); conditions: at 0.1 µM
[17] = biological target: Fibroblast growth factor receptor 2 (Homo sapiens) (UniProt P21802); conditions: at 1 µM
[18] = biological target: Fibroblast growth factor receptor 3 (Homo sapiens) (UniProt P22607); conditions: at 0.1 µM
Sequence of Fibroblast growth factor receptor 3 (Homo sapiens) (P22607 23-806 limits assumed): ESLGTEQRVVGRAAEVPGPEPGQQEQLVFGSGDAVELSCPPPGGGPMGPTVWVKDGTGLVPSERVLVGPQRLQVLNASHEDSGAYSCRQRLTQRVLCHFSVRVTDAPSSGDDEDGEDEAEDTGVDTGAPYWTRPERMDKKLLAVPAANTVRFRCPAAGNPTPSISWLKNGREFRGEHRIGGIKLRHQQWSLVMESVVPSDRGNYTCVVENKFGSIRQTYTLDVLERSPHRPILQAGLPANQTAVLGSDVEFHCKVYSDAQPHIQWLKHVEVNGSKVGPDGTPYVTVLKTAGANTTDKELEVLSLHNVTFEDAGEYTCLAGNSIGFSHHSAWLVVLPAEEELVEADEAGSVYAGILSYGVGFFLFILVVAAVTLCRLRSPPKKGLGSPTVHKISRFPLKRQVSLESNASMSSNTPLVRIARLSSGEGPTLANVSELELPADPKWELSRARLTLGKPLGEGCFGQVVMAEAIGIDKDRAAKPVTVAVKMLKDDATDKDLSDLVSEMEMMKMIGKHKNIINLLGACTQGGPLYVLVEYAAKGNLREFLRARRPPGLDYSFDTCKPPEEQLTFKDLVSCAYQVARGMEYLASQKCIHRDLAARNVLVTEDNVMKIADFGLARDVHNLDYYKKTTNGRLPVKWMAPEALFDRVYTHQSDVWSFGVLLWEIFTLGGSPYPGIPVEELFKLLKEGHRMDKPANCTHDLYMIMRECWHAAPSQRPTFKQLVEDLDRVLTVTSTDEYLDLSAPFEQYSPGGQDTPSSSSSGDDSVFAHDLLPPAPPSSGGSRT

[19] = biological target: Fibroblast growth factor receptor 3 (Homo sapiens) (UniProt P22607); conditions: at 1 µM
[20] = biological target: Fibroblast growth factor receptor 4 (Homo sapiens) (UniProt P22455); conditions: at 0.1 µM;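 note: values are mean percent inhibition of FGFR4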
Sequence of Fibroblast growth factor receptor 4 (Homo sapiens) (P22455 22-802 limits assumed): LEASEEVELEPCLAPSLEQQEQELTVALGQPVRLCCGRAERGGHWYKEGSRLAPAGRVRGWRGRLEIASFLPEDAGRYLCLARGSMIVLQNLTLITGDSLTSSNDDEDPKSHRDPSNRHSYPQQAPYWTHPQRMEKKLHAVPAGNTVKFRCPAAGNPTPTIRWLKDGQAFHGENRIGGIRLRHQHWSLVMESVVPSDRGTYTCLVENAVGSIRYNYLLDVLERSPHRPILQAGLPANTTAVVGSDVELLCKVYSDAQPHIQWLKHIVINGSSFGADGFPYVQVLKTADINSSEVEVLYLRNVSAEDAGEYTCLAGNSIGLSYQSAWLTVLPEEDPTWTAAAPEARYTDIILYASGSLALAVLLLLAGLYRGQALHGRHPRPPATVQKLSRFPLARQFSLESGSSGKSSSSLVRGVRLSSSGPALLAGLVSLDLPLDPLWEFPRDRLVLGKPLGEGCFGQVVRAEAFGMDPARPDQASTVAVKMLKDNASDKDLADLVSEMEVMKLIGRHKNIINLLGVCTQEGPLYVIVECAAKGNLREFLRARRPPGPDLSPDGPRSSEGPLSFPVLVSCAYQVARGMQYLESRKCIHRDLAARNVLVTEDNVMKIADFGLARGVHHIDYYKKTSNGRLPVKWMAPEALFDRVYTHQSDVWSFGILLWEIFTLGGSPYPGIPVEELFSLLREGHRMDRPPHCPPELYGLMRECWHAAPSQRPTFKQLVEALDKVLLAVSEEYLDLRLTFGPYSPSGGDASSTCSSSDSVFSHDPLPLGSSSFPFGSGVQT

SMILES | inhibition [1] [%] | inhibition [2] [%] | inhibition [3] [%] | inhibition [4] [%] | inhibition [5] [%] | inhibition [6] [%] | inhibition [7] [%] | inhibition [8] [%] | inhibition [9] [%] | inhibition [10] [%] | inhibition [11] [%] | inhibition [12] [%] | inhibition [13] [%] | inhibition [14] [%] | inhibition [15] [%] | inhibition [16] [%] | inhibition [17] [%] | inhibition [18] [%] | inhibition [19] [%] | inhibition [20] [%]
c1ccc(-c2n[nH]cc2-c2ccnc(-c3ccc(OCCN4CCOCC4)cc3)c2)nc1 | 5.59 | -5.09 | -7.2 | -1.67 | 0.63 | -3.69 | -4.37 | 3.65 | 2.65 | 7.06 | 5.42 | 0.55 | 0.54 | 3.52 | 5.55 | 4.12 | 7.12 | 3.61 | 5.31 | 4.68
O=C(Nc1n[nH]c2nc(-c3ccc(O)cc3)c(Br)cc12)C1CC1 | 37.8 | 9.61 | 5.92 | 7.91 | 28.8 | 2.58 | 4.82 | 14.9 | 22 | 3.43 | 7.42 | 3.04 | 3.83 | 7.1 | 21.4 | 7.18 | 17.9 | 8.23 | 12.5 | 0.04
COc1ccc2cc(-c3c(-c4ccncc4)nc(-c4ccc([S+](C)[O-])cc4C)n3C)ccc2c1 (configuration not stated) | 19.7 | 4.06 | 14.6 | 4.17 | 22.5 | 1.42 | 5.05 | 9.39 | 37.1 | 1.31 | 3.2 | -0.52 | -1.2 | -0.12 | 2.93 | -0.56 | 2.09 | 1.3 | 3.02 | 2.92
C/C(Nc1ccc(S(N)(=O)=O)cc1)=C1/C(=O)Nc2ccccc21 | -0.51 | -3.87 | -3.57 | -2.17 | -2.22 | -3.56 | -3.5 | -5.37 | -8.14 | 0.46 | 10.5 | -2.91 | -3.39 | -4.77 | 6.33 | 0.2 | 21.1 | 0.94 | 21 | 1.73
COC(=O)Nc1nc2ccc(Sc3ccc(NC(=O)Nc4cc(C(F)(F)F)ccc4F)cc3)cc2[nH]1 | 79.9 | 3.25 | 11.3 | 6.3 | 57.2 | 0.24 | 1.41 | 1.95 |  | 1.93 | 1.11 | 0.33 | -0.58 | -1.07 | -3.15 | 0.25 | 4 | 2.1 | 2.77 | 3.12
COc1cc2ncn(-c3cc(OCc4ccccc4C(F)(F)F)c(C(C)=O)s3)c2cc1OC | 9 | 3.62 | 3.29 | 0.64 | 3.47 | 3.47 | 4.43 | 6.91 | 9.68 | 2.43 | 7.96 | 2.84 | 2.74 | 2.64 | 2.73 | 3.27 | 9.16 | 2.58 | 6.41 | -0.33
COc1cc(Nc2ncc(-c3ccccc3)o2)cc(OC)c1OC | 5.83 | -5.87 | -2.19 | 1.05 | 3.25 | 0.87 | -1.74 | -4.19 | -2.66 | -1.48 | 2.66 | 0.68 | -1.45 | -3.33 | 8.79 | 4.47 | 27 | 1.69 | 16.6 | -0.19
CN(C)CCOc1ccc(-c2cc(-c3ccc4c(c3)CCC4=NO)c(-c3ccncc3)o2)cc1 | 6.81 | -0.49 | 5.63 | 0.06 | 1.37 | 3.66 | 5.12 | 1.69 | 13 | -1.17 | -0.96 | 0.22 | -1.71 | -4.37 | -0.28 | -2.17 | -0.7 | -1.69 | -0.19 | 1.99
c1ccc(Oc2ccc(Nc3ncc(-c4ccccc4)o3)cc2)cc1 | 9.65 | 2.67 | 0.66 | 2.42 | 0.76 | -0.01 | 1.41 | 4.29 | 5.09 | 2.19 | 1.64 | 0.55 | 0.4 | -1.76 | 2.11 | 1.12 | 3.49 | 4.41 | 4.9 | 2.77
Cc1ccc(C(=O)NC(C)C)cc1-c1ccc(C(=O)NCC2CC2)cc1 | 0.35 | -7.05 | -4.82 | -0.32 | -2.91 | -5.52 | -4.79 |  |  | -1.9 | -1.61 | -2.77 | -3 | -5.37 | -2.8 | -4.22 | -3.57 | -4.95 | -3.57 | 1.18
NC(=O)c1ccc(Oc2nccc(-c3c(-c4ccc(F)cc4)ncn3C3CCNCC3)n2)cc1 | 4.72 | 4.03 | 3.75 | 3.7 | 3.09 | 3.73 | 3.35 | 5.71 | 8.73 | 7.08 | 10.6 | 4.82 | 4.5 | 5.23 | 8.19 | 11.3 | 8.04 | 11 | 6.64 | 5.18

From ChEMBL document CHEMBL1961873, “Compounds: GSK PKIS; Assays: Nanosyn kinase panel” (2012)
